Experimental data as given in the antibiotic and cytotoxicity screens of Wong et al. (2023).
In all, about 39,000 compounds went through this assay and about 3,300 (8.5%) were called active. The entries come from a sample that favours actives as a whole.

System: HepG2
Assay: cytotoxicity call (relative viability < 0.9)
Details: 10 µM

Row | Structure (SMILES) | cytotoxicity call
1 | COCC(=O)Nc1ccc2c(c1)OC[C@H](C)N(C(=O)Cc1cccnc1)C[C@@H](C)[C@H](OC)CN(C)C2=O | inactive
2 | COc1ccc(NC(=O)Nc2ccc3c(c2)CC(=O)N([C@@H](C)CO)C[C@H](C)[C@@H](CN(C)Cc2ccc(-c4ccccc4)cc2)O3)cc1 | inactive
3 | C[C@H](CO)N1C[C@H](C)[C@@H](CN(C)S(=O)(=O)c2ccc(Cl)cc2)OCCCC[C@H](C)Oc2ccc(NC(=O)CCC(F)(F)F)cc2C1=O | inactive
4 | CC(C)NC(=O)N(C)C[C@H]1Oc2cc(C#Cc3cccc(F)c3)ccc2S(=O)(=O)N([C@@H](C)CO)C[C@H]1C | inactive
5 | O=C(C[C@H]1CC[C@@H]2[C@H](COC[C@@H](O)CN2C(=O)c2ccncc2)O1)NC1CCC1 | inactive
6 | C[C@@H]1CN([C@H](C)CO)C(=O)c2cc(NC(=O)Nc3ccc(C(F)(F)F)cc3)ccc2O[C@H]1CN(C)S(=O)(=O)c1ccc(Cl)cc1 | active
7 | COc1ccc(S(=O)(=O)N2C[C@@H](O)COC[C@H]3O[C@H](CC(=O)NCc4ccc(Cl)c(Cl)c4)CC[C@@H]32)cc1 | inactive
8 | C[C@H]1CN([C@@H](C)CO)C(=O)c2cc(NC(=O)Nc3ccc(C(F)(F)F)cc3)ccc2O[C@@H]1CN(C)S(C)(=O)=O | inactive
9 | C[C@H]1[C@H]([Si](C)(C)F)[C@@H](CCO)O[C@]12C(=O)N(Cc1cccc(N3C(=O)COc4ccccc43)c1)c1ccccc12 | inactive
10 | C=CCNC(=O)C(=O)NC[C@H]1OCCCN1S(=O)(=O)c1ccccc1 | inactive
11 | C[C@@H]1CN([C@@H](C)CO)C(=O)c2cc(NC(=O)Nc3cccc4ccccc34)ccc2O[C@H]1CN(C)Cc1ccc(Oc2ccccc2)cc1 | inactive
12 | COc1ccc(CCN(C)CCCOc2ccc(S(=O)(=O)c3[nH]c4ccccc4c3C(C)C)cc2)cc1OC | active
13 | COc1ccc(S(=O)(=O)Nc2ccc3c(c2)C(=O)N([C@@H](C)CO)C[C@H](C)[C@@H](CN(C)C(=O)Nc2ccc(F)cc2)OCCCC[C@H](C)O3)cc1 | active
14 | COc1ccc(NC(=O)N(C)C[C@H]2Oc3ccc(NC(=O)CCCCCC(=O)Nc4ccccc4N)cc3C(=O)N([C@@H](C)CO)C[C@H]2C)cc1 | inactive
15 | C[C@@H]1CCCCO[C@@H](CN(C)S(=O)(=O)c2ccc(Cl)cc2)[C@@H](C)CN([C@@H](C)CO)C(=O)c2cc(NC(=O)Cc3ccccc3)ccc2O1 | inactive
16 | COc1ccc(S(=O)(=O)N2C[C@@H](O)COC[C@H]3O[C@H](CC(=O)N[C@H]4CCN(Cc5ccccc5)C4)CC[C@@H]32)cc1 | inactive
17 | C[C@H]1CN([C@@H](C)CO)C(=O)Cc2cc(NC(=O)Nc3ccccc3)ccc2O[C@H]1CN(C)Cc1ccc(C(=O)Nc2ccccc2N)cc1 | inactive
18 | COC(=O)[C@@H](Cc1ccccc1)N[C@H](/C=C/C1CC1)[C@@H](O)CCn1cc(-c2ccc(C(=O)NO)s2)nn1 | active
19 | OCCn1cncn1 | inactive
20 | CC(C)[C@H]1C(=O)N[C@@H](CCCNC(=N)N)C(=O)NCC(=O)N[C@@H](CC(=O)O)C(=O)N[C@H](Cc2ccccc2)C(=O)N1C | active
21 | O=C(NC[C@@H](O)CO)[C@]1(CCS(=O)(=O)c2ccccc2)N=C(c2ccc(OCCCO)cc2)O[C@@H]1c1ccccc1 | inactive
22 | c1ccc(CCNc2ccnc3cc4ccccc4cc23)cc1 | active
23 | O.O=C([O-])CC(O)(CC(=O)[O-])C(=O)[O-].[Li+].[Li+].[Li+] | inactive

Row | Structure (SMILES) | cytotoxicity call
24 | C[C@@H]1CN([C@@H](C)CO)C(=O)c2cc(NC(=O)Nc3ccc4c(c3)OCO4)ccc2O[C@@H](C)CCCCO[C@H]1CN(C)CC1CCCCC1 | active
25 | N#Cc1cn(C2CCCCC2)c(=O)[nH]c1=O | inactive
26 | Cc1cn([C@H]2C[C@H](F)[C@@H](CO)O2)c(=O)[nH]c1=O | inactive
27 | C[C@@H]1CN([C@H](C)CO)C(=O)c2cc(NS(=O)(=O)c3ccccc3)ccc2O[C@H]1CN(C)S(=O)(=O)c1cn(C)cn1 | inactive
28 | COc1ccc(S(=O)(=O)N(C)C[C@@H]2OCCCC[C@@H](C)Oc3ccc(NC(=O)Nc4ccc(C(F)(F)F)cc4)cc3C(=O)N([C@H](C)CO)C[C@H]2C)cc1 | inactive
29 | COc1ccc(NC(=O)Nc2ccc3c(c2)C(=O)N([C@H](C)CO)C[C@H](C)[C@H](CN(C)Cc2ccc4c(c2)OCO4)OCCCC[C@@H](C)O3)cc1 | inactive
30 | COC1=C(CC=C(C)C)C(=O)c2ccccc2C1=O | active
31 | CNC[C@H]1Oc2c(NS(=O)(=O)c3cn(C)cn3)cccc2C(=O)N([C@@H](C)CO)C[C@@H]1C | inactive
32 | C[C@@H]1CN([C@@H](C)CO)C(=O)Cc2cc(NC(=O)Nc3ccc(F)cc3)ccc2O[C@H]1CN(C)Cc1ccc(Cl)c(Cl)c1 | active
33 | C[C@H]1CN([C@@H](C)CO)C(=O)c2cccc(NS(=O)(=O)c3ccccc3)c2O[C@@H]1CN(C)Cc1ccc(Cl)c(Cl)c1 | inactive
34 | C[C@@H]1CN([C@H](C)CO)C(=O)CCCn2cc(nn2)CO[C@H]1CN(C)Cc1cccc2c1OCCCO2 | inactive
35 | COc1ccc(NC(=O)N(C)C[C@H]2Oc3ccc(NC(=O)Cn4cnnn4)cc3CC(=O)N([C@@H](C)CO)C[C@@H]2C)cc1 | inactive
36 | O=C(C[C@H]1CC[C@H]2[C@@H](COC[C@@H](O)CN2C(=O)c2cccnc2)O1)NCC1CC1 | inactive
37 | C[C@H]1CN([C@@H](C)CO)C(=O)Cc2cc(NS(=O)(=O)c3ccccc3)ccc2O[C@H]1CN(C)Cc1ccc(-c2ccccc2)cc1 | active
38 | CC(=O)Nc1ncc([N+](=O)[O-])s1 | inactive
39 | COc1ccc(-c2coc3cc(O)ccc3c2=O)cc1 | inactive
40 | C[C@H]1CN([C@@H](C)CO)C(=O)c2cccc(NC(=O)Nc3cccc4ccccc34)c2O[C@H]1CN(C)S(=O)(=O)c1ccc(F)cc1 | inactive
41 | O=C(CCCCCNC(=O)OC[C@]12N=C3SCc4ccccc4CN3[C@H](c3ccccc3O1)[C@H]2COC(=O)c1ccccc1)NO | inactive
42 | C[C@H](CO)N1C[C@H](C)[C@@H](CN(C)C(=O)c2ccccn2)Oc2cc(C#Cc3ccccc3)ccc2S1(=O)=O | inactive
43 | C[C@H](CO)N1C[C@H](C)[C@@H](CN(C)S(=O)(=O)c2cn(C)cn2)OCCCC[C@H](C)Oc2ccc(NC(=O)CCCN(C)C)cc2C1=O | inactive
44 | O=C(NO)c1cn(CC(=O)N2CCC3(CC2)C(=O)NCN3c2ccccc2)nn1 | inactive
45 | O=C(C[C@@H]1CC=CCC[C@@H](Cc2ccc(F)cc2)C(=O)OC[C@@H](Cc2c[nH]c3ccccc23)NC1=O)N[C@@H](CO)Cc1ccccc1 | inactive
